Screening data (PubChem)
PostGolgi yeast: growth inhibition of a yeast mutant, post-Golgi transport screen. post-Golgi transport phenotypic cell assay. inhibition, % at 10 µM. hit rate 0.9% among 98,000. AID 739;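 also: yeast cells grown in 1536-well plates; yeast grown about 18 h at 30C before absorbance read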
PostGolgi ctrl: growth of the yeast control strain, post-Golgi counter-screen; efflux-deficient yeast background strain, growth absorbance A615, 16 h; inhibition, % at 10 µM; hit rate 5% among 98,000
CYP2C9 act: increases human cytochrome P450 2C9 activity. AID 1024. hit rate 1.4% among 96,000. P11712. recombinant CYP2C9, luciferin-H conversion, luminescence; stronger effect = higher value; factor 1 = untreated enzyme, 0 = blocked. activation factor at 5 µM;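 active = activation factor of 2 or more for CYP2C9 at a 5 µM dose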;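 also: 0 = sulfaphenazole-blocked wells and 1 = vehicle-only wells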
Target sequence (P11712 whole entry, looked up): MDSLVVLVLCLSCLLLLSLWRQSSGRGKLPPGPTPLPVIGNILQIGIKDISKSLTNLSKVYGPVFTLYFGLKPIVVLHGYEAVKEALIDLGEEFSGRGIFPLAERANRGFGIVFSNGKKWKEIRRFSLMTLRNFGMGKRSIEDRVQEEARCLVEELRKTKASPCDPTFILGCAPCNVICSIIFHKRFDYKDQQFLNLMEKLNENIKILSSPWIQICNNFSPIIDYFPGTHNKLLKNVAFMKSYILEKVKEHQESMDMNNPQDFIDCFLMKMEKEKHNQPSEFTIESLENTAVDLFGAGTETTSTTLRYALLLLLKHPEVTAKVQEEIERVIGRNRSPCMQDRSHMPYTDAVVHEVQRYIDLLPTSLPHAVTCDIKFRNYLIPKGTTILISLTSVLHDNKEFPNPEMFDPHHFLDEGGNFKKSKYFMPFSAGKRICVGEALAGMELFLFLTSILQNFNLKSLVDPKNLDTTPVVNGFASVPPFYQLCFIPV
CYP2C9 inh: inhibitors of human CYP2C9; P11712; CYP2C9 Supersomes, luciferin-H conversion, luminescence; AID 777; inhibition, % at 5 µM; hit rate 20% among 96,000;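 active = blocking of liver enzyme CYP2C9 beyond about 50% at 5 µM, limit read from the data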
CYP2C19 inhib: human CYP2C19 inhibition; P33261; CYP2C19 Supersomes, luciferin-H EGE luminescence, 30 min; inhibition, % at 5 µM; hit rate 21% among 96,000; AID 778;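 active = CYP2C19 inhibition above a set limit at 5 µM in the primary screen, cut at about 50% in these data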;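 also: plate controls were negative control wells for no effect and 2.5 mM tranylcypromine positive control for full effect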
CYP2C19 act: increases human CYP2C19 enzyme activity | P33261 | recombinant CYP2C19, luciferin-H EGE luminescence; stronger effect = higher value; 0 = fully inhibited enzyme, 1 = untreated enzyme | activation factor at 5 µM | 96,000 tested, under 10 active | AID 1025;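 active = activation factor of at least 2 at 5 µM in the primary screen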;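 also: 0 = wells with 2.5 mM tranylcypromine and 1 = vehicle-only wells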
The depositor's hits bear a star; . = no result shown. Rows were chosen to be rich in hits. Some 32% of all compounds tested hit in one or more screens of this group. Rule as the data show it, unless noted: active = inhibition above about 30%; inactive = the rest.

SMILES	PostGolgi yeast	PostGolgi ctrl	CYP2C9 act	CYP2C9 inh	CYP2C19 inhib	CYP2C19 act
O=C(CSc1nnc(-c2ccc(OC(F)F)cc2)o1)NC(=O)NCc1ccco1	2.7	0.9	1	-2.6	-12.7	1.1
O=C(NCCc1ccccn1)C1CCCN(S(=O)(=O)Cc2ccccc2)C1 (stereo not drawn)	2.6	9.7	1	4.7	21.6	0.8
CCc1ccc(N(CC(=O)O)S(=O)(=O)c2c(C)noc2C)cc1	1.8	7.6	0.7	25.3	-1.8	1
CCOc1ccc(C(=O)Nc2ccc(Cl)cn2)cc1Cl	-9.0	-2.3	1	2.2	16.3	0.8
COc1ccc(NC(=O)C2CCCN(c3c4c(nc5ncnn35)CCC4)C2)cc1 (stereo not drawn)	7.7	1.5	0.2	80.0*	31.2	0.7
CCOC(=O)N1CCN(C2CC(=O)N(c3ccc(Oc4ccccc4)cc3)C2=O)CC1 (stereo not drawn)	-3.3	4.0	0.9	8.9	-11.9	1.1
Cc1nnc(SCc2cnc(-c3ccccc3)o2)[nH]c1=O	16.6	-5.0	1	3.2	-11.4	1.1
CC(C)CC1NC(=O)N(CC(=O)c2ccc3c(c2)OCCO3)C1=O (stereo not drawn)	-3.6	-0.6	0.5	46.1	15.0	0.8
CCn1c(COc2ccccc2)nnc1SCC(=O)Nc1cc(C)ccc1OC	7.7	7.7	2.1*	-108.0	46.2	0.5
O=C(Cc1cccs1)Nc1nc(-c2ccc(F)cc2F)cs1	-8.3	-6.9	0.4	56.2*	17.8	0.8
Cc1cc2cc3c(cc2nc1SCC(=O)OC(C)C)OCO3	-2.5	-1.9	1	-2.6	-1.2	1
Cc1cc2cc3c(cc2nc1SCC(=O)N1CCN(C(=O)c2ccco2)CC1)OCO3	.	.	0.2	80.1*	48.1	0.5
CC1=C(C(N)=O)C(c2cccnc2)n2nc(-c3cccc(Cl)c3)nc2N1 (stereo not drawn)	6.6	5.5	1	4.8	4.8	1
CCN(CC)S(=O)(=O)c1cccc2nsnc12	0.8	48.8*	1.2	-20.9	1.3	1
CCc1nc2oc3cc(OC)ccc3c(=O)c2c(=O)n1Cc1ccccc1	2.3	12.6	0.5	48.9	53.2*	0.5
Cc1ccc(S(=O)(=O)c2nc(C)c3c(n2)CCC3)cc1	0.6	1.6	2.2*	-117.1	36.3	0.6
CCc1nnc(NC(=O)c2ccc(S(=O)(=O)NCC(C)C)cc2)s1	-7.3	-4.2	1	-4.9	-1.5	1
COc1ccc(-n2nnnc2SCC(=O)Nc2ccc3c(c2)OCCO3)c(OC)c1	27.4	10.1	1.1	-11.0	7.3	0.9
CC1(C)CC(=O)c2c(n(-c3cccc4ccccc34)ccc2=O)C1	-28.0	6.0	0.9	11.0	9.1	0.9
CN(C)c1ccc(-c2nn3c(C4CCCCC4)nnc3s2)cc1	-0.2	19.9	0.5	54.7*	51.7*	0.5
O=C(Nc1ccc(N2CCN(Cc3ccccc3)CC2)cc1)c1ncn[nH]1	-1.6	30.8*	1.1	-7.2	-1.2	1
O=C(O)CCC(=O)Nc1cccc(C(=O)Nc2cccc(Cl)c2)c1	1.8	1.7	1	-2.3	-14.4	1.1
Brc1cccc(C2CC(c3ccccc3)n3nnnc3N2)c1 (stereo not drawn)	5.9	8.7	0.2	80.3*	77.6*	0.2
Cc1cc(/C=C2\SC(=Nc3ccc(F)cc3)NC2=O)c(C)n1-c1ccc(S(N)(=O)=O)cc1	11.7	3.3	0.6	41.3	16.8	0.8
COc1cccc(-c2cc(C(F)(F)F)n3ncc(C(=O)O)c3n2)c1	10.6	2.1	1	-2.1	20.2	0.8
SMILES	PostGolgi yeast	PostGolgi ctrl	CYP2C9 act	CYP2C9 inh	CYP2C19 inhib	CYP2C19 act
CCOC(=O)c1c(NC(=O)CSc2nnc(-c3cccnc3)n2Cc2ccco2)sc(C)c1C	6.3	15.7	0.3	65.7*	43.3	0.6
CC(=O)N=C(N)Sc1nc2ccccc2[nH]1	-2.2	10.1	.	.	.	.
CCn1nnnc1SCC(=O)Nc1ccc(OCc2ccccc2)cc1	-0.2	2.7	.	.	.	.
O=C(Nc1cc(Sc2nc3ccccc3s2)cc([N+](=O)[O-])c1)c1ccccc1F	-1.8	11.4	0.3	70.7*	35.7	0.6
Cc1nc2sc(C(c3cccs3)N3CC(C)CC(C)C3)c(O)n2n1 (stereo not drawn)	3.4	5.6	1.1	-14.4	67.4*	0.3
CCCc1cc(C(=O)NC2CCCCC2)no1	-3.5	1.5	1.3	-28.9	40.2	0.6
Cc1ccc(C(=O)CC2(O)C(=O)N(Cc3ccccc3Cl)c3ccccc32)o1 (stereo not drawn)	0.0	0.3	1.4	-43.5	55.2*	0.4
CC[C@@H](C)[C@H](NC(=O)OC(C)(C)C)c1nnc(S(=O)(=O)Cc2cc(C)ccc2C)o1	4.7	41.4*	0.6	41.0	21.0	0.8
Clc1ccc(OCc2nnc(-c3ccccc3Br)o2)cc1	-9.9	28.7	0.9	14.1	96.3*	0
C/C(=N\NC(=O)CC1N=C(Cc2ccccc2)NNC1=O)c1ccc(Cl)cc1Cl (stereo not drawn)	-2.8	4.9	0.8	24.0	19.1	0.8
O=C(Nc1cccc(-c2nc3ccccc3[nH]2)c1)c1cccc(NC(=O)c2ccco2)c1	-7.7	0.0	0.3	70.2*	53.8*	0.5
Cc1cccc(NS(=O)(=O)c2ccc(Oc3ccccc3)cc2)n1	1.3	7.4	0.7	31.0	83.0*	0.2
CC1=C(C(=O)OC(C)C)C(c2c(O)ccc3ccccc23)NC(=O)N1 (stereo not drawn)	-14.7	3.1	0.9	6.5	86.4*	0.1
COc1ccc(-n2c(C)cc(C(=O)Cn3c(NCCO)nc4ccccc43)c2C)cc1	10.6	19.2	0.4	62.9*	64.8*	0.4
O=C(CN(Cc1ccco1)C(=O)c1cc(=O)[nH]c2ccccc12)Nc1ccccc1Br	0.6	3.3	.	.	.	.
O=C(O)CC(Cc1ccc(Br)cc1)C(=O)O (stereo not drawn)	1.1	3.5	0.9	9.0	-3.8	1
COc1ccc(C)cc1S(=O)(=O)NC1CCCC1	1.8	-1.8	0.7	26.3	83.4*	0.2
O=Cc1cc2ccccc2nc1SCc1ccc(Cl)c(Cl)c1	-5.1	38.0*	1	1.4	0.5	1
Cc1occc1-c1nnc(SCC(=O)Nc2ccccc2)n1C(C)c1ccccc1 (stereo not drawn)	1.1	24.3	0	96.0*	88.7*	0.1
CCOc1ccc(NC(=O)N(C2CCCCC2)C(C)c2ccncc2)cc1 (stereo not drawn)	23.2	23.1	0.3	68.4*	62.8*	0.4
O=C(O)CS(=O)(=O)CC(=O)O	10.7	-1.8	0.9	13.6	-2.7	1
O=C(NC1CCCCC1)C1CCN(S(=O)(=O)c2cccs2)CC1	3.5	3.5	1.2	-21.5	-10.2	1.1
CC(C)NC(=O)c1ccccc1N(Cc1ccccc1)S(C)(=O)=O	-1.1	14.8	0.8	17.0	28.6	0.7
